Screens: PubChem, National Center for Advancing Translational Sciences (NCATS)
Only some compounds are listed: those with a hit (about 4.7% of all), similar ones and a draw of the others.
D1 antagonist: human D1 dopamine receptor antagonism; P21728; HEK293 TREx D1 cells, calcium flux, dopamine EC80; stronger effect = lower value; activity change, negative = inhibition, % at 10 µM; hit rate 3.2% among 360,000; AID 504652; in the data active = activity change below about -30%; also: % is scaled to controls: 0 for no effect and ±100 for the full control effect
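After overnight tetracycline induction at 30 C, force-coupled D1 HEK293 cells took up a no-wash calcium dye at room temperature. Compounds were added and monitored 180 s, and the response to EC80 dopamine was then recorded.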
D1 potentiator: potentiators of human D1 dopamine receptor | HEK293 TREx D1 cells, calcium flux, dopamine EC20 potentiation | P21728 | potentiation, % at 10 µM | hit rate 0.036% among 360,000 | AID 504651; in the data active = potentiation above about 30%; also: 0% is about no effect
D1 ag: activates the human D1 dopamine receptor; HEK293 T-REx D1 cells, calcium flux, agonist mode; activation, % at 2 µM; hit rate 1% among 360,000; AID 504660; also: 0% is about no effect
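Tetracycline-induced HEK293 TREx D1 cells, force-coupled to calcium signalling, were dye-loaded with a no-wash calcium kit. Compound was pin-added after a 10 s baseline. Fluorescence was read kinetically at 1 cycle/s for 180 s, with calcium rises flagged as agonism.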
TRHR agonist: activates the human TRH receptor. P34981. TRHR cells, calcium flux fluo-8, FDSS agonist mode. activation, % at 2 µM. hit rate 0.18% among 360,000. AID 493084; also: 0% is about no effect
Target sequence (P34981 whole entry, looked up): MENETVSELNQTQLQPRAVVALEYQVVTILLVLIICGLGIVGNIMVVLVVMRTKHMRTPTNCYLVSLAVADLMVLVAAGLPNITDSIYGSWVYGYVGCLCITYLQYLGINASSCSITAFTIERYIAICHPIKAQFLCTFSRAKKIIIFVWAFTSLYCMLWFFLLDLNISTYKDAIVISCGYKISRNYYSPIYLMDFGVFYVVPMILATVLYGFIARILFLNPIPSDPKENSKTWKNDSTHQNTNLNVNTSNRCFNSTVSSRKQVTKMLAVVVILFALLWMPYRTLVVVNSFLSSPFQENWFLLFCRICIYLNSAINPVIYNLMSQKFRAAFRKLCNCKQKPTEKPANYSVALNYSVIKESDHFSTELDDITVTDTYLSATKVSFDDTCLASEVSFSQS
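Agonist-mode FDSS calcium read (Ex 480/Em 530, 1 s cycles) in 1536-well TRHR cells with fluo-8 dye, after 10-cycle baseline and 23 nL compound addition; TRH at EC20 (10 nM final) added afterwards for the enhancer phase.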
TRHR PAM: allosterically enhances the human TRH receptor | hit rate 0.66% among 360,000 | enhancement, % at 2 µM | AID 493056 | TRHR cells, fluo-8 calcium fluorescence, EC20 TRH enhancement | P34981; in the data active = enhancement above about 30%; also: 0% is about no effect
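Enhancer read-out: after compound pinning and an initial kinetic agonist-mode read, an EC20 of TRH (10 nM final) was injected and fluo-8 calcium signal (Ex 480/Em 530) followed at 1 s/cycle for 100 cycles in TRHR-expressing cells.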
Active calls of the source: *; / = no result shown; ! = a repeat was not active. Rule as the data show it, unless noted: active = activation above about 30%; inactive = the rest.

SMILES | D1 antagonist | D1 potentiator | D1 ag | TRHR agonist | TRHR PAM
COc1c(C(=O)Nc2ccc(CN3CCOCC3)cc2)cc2ccccc2c1Br | -31* | -2 | 13 | 1 | -6
CC(OC(=O)c1c2c(nc3ccccc13)/C(=C\c1ccc3c(c1)OCO3)CCC2)C(=O)Nc1ccc(S(N)(=O)=O)cc1 (stereo unspecified) | -5 | 2 | 17 | 96* | 1
COc1cc(/C=C/C(O)=C/C(=O)/C=C/c2ccc(O)cc2)ccc1O | -21 | -5 | 351* | 104* | 3
CCOC(=O)C(C(=O)N(C)C)c1ncc(C(F)(F)F)cc1Cl (stereo unspecified) | -46* | 3 | 0 | 0 | 14
CC1(C)CCN2CCC(C)(C)c3c(O)ccc1c32 | 26 | -6 | 207* | 34* | 2
O=C(Cn1cnc([N+](=O)[O-])c1)Nc1ccccc1C(F)(F)F | 5 | 0 | 4 | 3 | 6
O=C(Nc1ccc(F)cc1)c1cccc(N2C(=O)C3C4C=CC(C4)C3C2=O)c1 (stereo unspecified) | 2 | -5 | 9 | 0 | 7
COc1cc(C(C(=O)NC2CCCC2)N(C(=O)c2snc(C(N)=O)c2N)c2ccccc2)cc(OC)c1OC (stereo unspecified) | -14 | -1 | 7 | 0 | 5
COc1cc(C2C3CN(C)CC=C3C(C#N)=C(N)C2(C#N)C#N)ccc1OC(C)C (stereo unspecified) | -50* | -16 | 4 | 2 | 2
O=C(O)CCC(=O)Nc1cccc(-c2csc(-c3ccccc3)n2)c1 | -34* | -1 | 3 | 0 | 0
O=C(Nc1ccc(F)cc1F)NC1CCN(S(=O)(=O)c2ccc(F)cc2)CC1 | -8 | -1 | 2 | 0 | -1
O=C(OCc1ccccc1)C1CCCN1C(=O)c1cccs1 (stereo unspecified) | -15 | -4 | 0 | -1 | 39*
O=C(CSc1cccc[n+]1[O-])NCC1CCCCC1 | -69* | 1 | 0 | -1 | -2
Cc1ccc2oc(=O)c3cnn(CC(=O)NCCC(C)C)c3c2c1 | -37* | -14 | 3 | 0 | -11
Cc1nn(-c2nc3ccccc3s2)c(C)c1Oc1ccccc1O | -60* | -9 | 25 | -1 | -17
CC(=O)NCC1CCN(C(=O)C2CCC(=O)N(CCc3cccc(F)c3)C2)CC1 (stereo unspecified) | 6 | 3 | 4 | 0 | 13
CCOc1ccc(NS(=O)(=O)c2ccc3[nH]cc(C(=O)NCc4ccco4)c(=O)c3c2)cc1 | -48* | 2 | 0 | 0 | 24
Nc1cc2nc3ccccc3oc-2cc1=O | -9 | 0 | 33* | 9 | 2
CN1CCN(C2=Cc3ccc(Cl)cc3Sc3ccc(F)cc32)CC1 | -91* | -28 | 9 | 1 | 5
Cc1ccc(-c2cc(C(=O)NCc3ccccc3)c3c(-c4ccc(C)cc4)[nH]nc3n2)cc1 | 14 | -2 | 9 | 1 | -3
COC(=O)c1ccc(Sc2ccccn2)c([N+](=O)[O-])c1 | -34* | -9 | 1 | 0 | 10
COc1cc(CNCCSc2nnnn2C)cc(Cl)c1OCc1ccccc1 | 3 | -4 | 3 | -3 | -8
CCC(=O)c1ccccc1OCCN1CCN(Cc2ccccc2)CC1 | -17 | 3 | 3 | 0 | 0
CCN(CC)S(=O)(=O)c1ccc2c(c1)N(CC(=O)Nc1ccccc1F)C(=O)C1CCCN21 (stereo unspecified) | 12 | 0 | -2 | -1 | 2
Cc1ccnc(SCC(=O)Nc2sc3c(c2C#N)CCCC3)n1 | -33* | -7 | 16 | 0 | 4
SMILES | D1 antagonist | D1 potentiator | D1 ag | TRHR agonist | TRHR PAM
Fc1ccc(CNC(=S)Nc2ccc(OC(F)F)cc2)cc1 | -42* | -7 | 26 | 2 | -5
COc1ccc(NC(=O)c2ccc(NC(=O)CCS(=O)(=O)c3cccs3)cc2)cc1Cl | -12 | 0 | 0 | 0 | 10
CCOc1ccc(OCC(O)CNC2CCN(Cc3ccccc3)CC2)cc1 (stereo unspecified) | 1 | 2 | 22 | 1 | 4
CCN1C(=O)c2ccccc2S(=O)(=O)c2ccc(C(=O)NCc3ccc(C)cc3)cc21 | -11 | -1 | 1 | 0 | -9
CCOC(=O)CC1C(=O)NCCN1c1nc2c(C)cccn2c(=O)c1/C=C1\SC(=S)N(CC(C)C)C1=O (stereo unspecified) | -15 | -5 | 111* | 24 | 0
COC(=O)CNC(=O)c1cccc(Cl)c1 | -32* | -4 | 4 | 0 | -3
COc1ccc(CN(C(=O)Nc2ccccc2)c2ccccn2)cc1OC | 2 | 3 | 1 | 0 | 18
CN(C)/C=C/C(=O)c1cccc(Cl)c1 | 12 | 1 | 6 | -1 | 8
Cc1cc(C)cc(NC2=C(c3ccccc3)C(=O)c3ccccc32)c1 | -23 | 1 | 1 | -1 | -12
Cc1ccc(-n2ncc3c(NCCc4ccccc4)ncnc32)cc1 | -50* | -2 | -3 | 1 | 7
COc1cc2c(cc1OC)C1CC(=O)C(CC(C)C)CN1CC2 (stereo unspecified) | 5 | -1 | 1 | 1 | -2
CC(C)c1ccc(N(CC(=O)NCc2ccco2)C(=O)CCC(=O)Nc2ccccn2)cc1 | 23 | -2 | -3 | 0 | 39*
CCc1ccc(NC(=O)CSC2=Nc3ccccc3C3=NC(CC(=O)NCc4cccs4)C(=O)N23)cc1 (stereo unspecified) | -19 | 2 | 4 | 0 | 3
CN(Cc1ccc(OC(F)F)cc1)C(=O)c1ccc(S(=O)(=O)N(C)c2ccccc2)cc1 | -40* | -6 | 9 | 3 | -5
COc1ccc(C(CNCC(O)COc2c(C)ccc(C)c2C)N(C)C)cc1 (stereo unspecified) | 1 | -4 | 5 | 1 | 1
Cc1cccc(-n2ncc3c(NCCCn4ccnc4)ncnc32)c1 | 13 | 0 | 1 | 0 | 1
O=C(NC1CCCCC1)c1ccc2c(c1)N(Cc1ccc(Cl)cc1)C(=O)c1ccccc1S2(=O)=O | 2 | -2 | 5 | 1 | -2
Cn1ncc2c(NCc3cccc(Cl)c3)ncnc21 | -38* | -2 | 2 | -1 | -10
CCc1ccc(-c2nc(CS(=O)CC(=O)NCc3ccc4c(c3)OCO4)c(C)o2)cc1 (stereo unspecified) | -9 | 0 | 4 | 1 | 4
COc1ccccc1NC(=O)CCn1nc(-c2ccccc2OC)c2c(C)cc(C)nc21 | -7 | -1 | 5 | -2 | 2
COc1ccc(N2CCN(C(=O)c3ccc(-c4nc(COc5ccccc5)c(C)o4)cc3)CC2)cc1 | 0 | -2 | 0 | 1 | -4
CNc1nc2cc([N+](=O)[O-])c([N+](=O)[O-])cc2nc1NC | -14 | -18 | 39* | -3 | -2
Cc1cccc(NC(=O)CSc2nc(=O)n(Cc3ccncc3)c3c2CCC3)c1C | / | -2 | -1 | 0 | -4
Cc1ccc2c(c1)sc1nc(=O)n(-c3ccc(Cl)cc3)c(=O)n12 | -1 | 0 | 2 | 0 | 8
CC(C)NC(=O)C1CCN(C2CCN(C(=O)Cc3ccc4c(c3)OCO4)CC2)CC1 | -33* | -4 | 0 | 0 | -1
